High-throughput results: PubChem, The Scripps Research Institute Molecular Screening Center
Sampled rows, rich in hits. Any-hit rate of the full collection: about 3.5%.
GPR151 ag – activates the human receptor GPR151; Q8TDV0; AID 1508602; 650,000 tested, 1% active; PathHunter beta-arrestin GPR151 cells, luminescence; activation, % at 11.2 µM; in the data active = activation above about 4.9%
Target sequence (Q8TDV0 whole entry, looked up): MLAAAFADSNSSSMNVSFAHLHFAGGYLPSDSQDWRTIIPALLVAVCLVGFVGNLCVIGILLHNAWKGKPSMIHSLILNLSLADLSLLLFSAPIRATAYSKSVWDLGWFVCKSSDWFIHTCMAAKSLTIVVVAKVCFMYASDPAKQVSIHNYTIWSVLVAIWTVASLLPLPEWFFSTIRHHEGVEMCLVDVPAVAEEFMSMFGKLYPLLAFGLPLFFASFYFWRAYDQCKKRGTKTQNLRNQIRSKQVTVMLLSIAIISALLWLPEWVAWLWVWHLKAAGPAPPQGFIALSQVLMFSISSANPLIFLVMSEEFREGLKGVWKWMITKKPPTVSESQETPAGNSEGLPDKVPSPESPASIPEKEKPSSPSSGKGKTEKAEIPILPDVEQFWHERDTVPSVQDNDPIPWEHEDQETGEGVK
TEAD-YAP block – TEAD-YAP interaction inhibition. HEK-TIYL cells, TEAD-Gal4/YAP UAS-luciferase luminescence. AID 1259422. 640,000 tested, 1.4% active. inhibition, % at 9.12 µM; in the data active = inhibition above about 32%
FBW7 activator – human FBW7 E3 ligase activation, primary screen; AlphaScreen FBW7–phospho-cyclin E peptide binding, activator screen; normalized activity (activation), % at 26.1 µM; 650,000 tested, 0.13% active; Q969H0; in the data active = normalized activity above about 1.9%;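 also: purified mutant Fbw7 with reduced substrate affinity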
MITF inh – blocks human microphthalmia-associated transcription factor | inhibition, % at 2.6 µM | AID 1259374 | O75030 | 650,000 tested, 0.91% active | AlphaScreen MITF homodimerization, bead proximity signal; in the data active = inhibition above about 50%
Hits are given with their value; 0 = inactive.

SMILES	GPR151 ag	TEAD-YAP block	FBW7 activator	MITF inh
CCc1ccc(-c2ccc(C(=O)Nc3cccc(Cl)c3)cc2)nc1	0	0	0	0
CCN(CC)c1ccc(/C=N/Nc2ncnc3nc[nH]c23)cc1	0	75.7	0	0
CCc1ccc(Nc2nnc(-c3cc4ccc(O)cc4oc3=O)s2)cc1	0	34.3	0	0
C/C(=N/NC(=O)c1ccccc1)C1CC1	0	0	0	0
COc1ccc(-c2nc(NCCCN3CCCC3=O)c3ncn(-c4ccsc4)c3n2)cn1	0	49	0	0
O=C(O)c1cccc(COc2ccc(CO)cc2)c1	0	79	0	0
COc1ccc(-c2cn3cc(C)ccc3n2)cc1F	0	68	0	0
COc1ccc(C(=O)Nn2c(SCC(=O)N3CCCC3)nc3ccccc3c2=O)cc1	0	78.0	0	0
Cc1sc2ncnc(NCc3ccncc3)c2c1C	0	0	0	0
Cc1cc(NCCc2ccc(O)cc2)nc(Nc2ccc(N3CCOCC3)cc2)n1	0	62	0	0
C/C(=N\NC(=O)C1COc2ccccc2O1)c1ccccc1 (configuration not stated)	0	0	0	0
NC(=O)c1ccsc1NC(=O)CSc1nnc(-c2ccco2)n1-c1ccccc1	0	43	0	0
CC(C)(C)N1C(=O)c2ccc(C(=O)Nc3cccc(O)c3)cc2C1=O	0	88.7	0	0
Cc1cc(O)c(C=O)c2c1C(=O)Oc1c(C)c(O)c3c(c1O2)C(O)OC3=O (configuration not stated)	0	0	0	0
CC[C@@]1([C@@H]2O[C@@H]([C@H]3O[C@@](O)(CO)[C@H](C)C[C@@H]3C)C[C@@H]2C)CC[C@H]([C@]2(C)CC[C@]3(C[C@H](O)[C@@H](C)[C@@H]([C@@H](C)[C@@H](OC)[C@H](C)C(=O)O)O3)O2)O1	0	78.7	0	0
COc1cc(Nc2nccn3c(-c4ccc(Cl)cc4)cnc23)cc(OC)c1OC	0	0	0	0
Cc1ccc(-c2cccc3cnc(Nc4ccc(-n5cnc(C)n5)cc4)nc23)cn1	0	61.2	0	0
N#Cc1ccc(COC(=O)CCC(=O)c2cccs2)cc1	0	0	0	0
O=C(Nc1ccc2oc(-c3ccccc3F)nc2c1)c1cc([N+](=O)[O-])ccc1Cl	0	32.2	0	0
O=C1NC(=S)S/C1=C\c1ccc2c(c1)OCO2	0	0	0	0
COc1ccc(O)c(/C=N/Nc2nnc(C)c(=O)[nH]2)c1	0	72	0	79
COc1cccc(/C=N\NC(=O)c2c(C)nc3cc(C)ccn23)c1O	0	77.6	0	0
O=C(/C=C/c1ccc(F)cc1)N1CCN(Cc2ccccc2)CC1	0	0	0	0
CCC1CN(CCC(=O)N(C)CCC2CCCCO2)Cc2cc(OC)ccc2O1 (configuration not stated)	0	0	0	0
O=C(c1cc(-c2ccncc2)nc2ccc(Cl)cc12)N1CCN(c2ccccn2)CC1	0	39.6	0	0
SMILES	GPR151 ag	TEAD-YAP block	FBW7 activator	MITF inh
CN1CCN(c2ccc(-c3cc(C(=O)NCc4nc5ccccc5[nH]4)ccn3)cc2)CC1	0	88	0	0
O=C(Cn1cncn1)N/N=C/c1ccc(O)cc1	0	0	0	0
CC1CCc2cc(F)ccc2N1C(=O)C1c2ccccc2Oc2ccccc21 (configuration not stated)	0	0	0	0
COc1ccc(/C=N\NC(=O)CNc2ccccc2C)c(O)c1	0	0	0	0
COc1cccc(/C=C2/SC(=S)N(CCCC(=O)O)C2=O)c1OC	0	80	0	0
C=CCNCCOCCOc1ccc(C(C)(C)C)cc1C	0	0	0	0
CC(=O)NC(c1ccccc1Cl)c1cc([N+](=O)[O-])c2cccnc2c1O (configuration not stated)	0	0	0	89.8
CCNC(=O)c1ccc2[nH]c(C)c(C)c2c1	0	0	0	0
COc1ccc2c(c1)N(C(C)=O)C(C)(C)c1ssc(=S)c1-2	0	0	0	0
CN=c1scc(-c2cccs2)n1/N=C/c1ccccc1O	0	95	0	0
Cc1ccc(NC(=O)O/N=C\c2ccc(N(C)C)cc2)cc1	0	34	0	0
CN(C)c1cccc(Nc2nc(NCc3nc4ccccc4[nH]3)c3[nH]cnc3n2)c1	0	0	0	0
CCCCOc1ccc(C2=N/C(=C\c3cccc(Cl)c3Cl)C(=O)O2)cc1	0	0	0	0
CCSc1nc(-c2ccccc2)c(NC(=O)c2ccco2)s1	0	0	1.9	0
Cc1cc2nc(-c3cccc(N)c3)oc2cc1C	0	35	0	0
CC(=O)Oc1ccc2nc(-c3ccc4c(c3)C(=O)N(CC(C)C)C4=O)oc(=O)c2c1	0	0	0	0
CCOc1cc(C(NC(C)=O)c2cc([N+](=O)[O-])c3cccnc3c2O)ccc1O (configuration not stated)	0	0	0	85.1
CN1CCN(CCCNc2ccnc3cc4ccccc4cc23)CC1	0	75	0	0
CCCCC(C(=O)O)N1C(=O)/C(=C\c2ccc(C)o2)SC1=S (configuration not stated)	0	0	0	0
COc1ccc(/C=N/Nc2ncnc(N)c2[N+](=O)[O-])cc1OC	0	0	0	0
COC(=O)c1ccc(CN2CCC(N(Cc3ccco3)C(=O)NC(C)C)CC2)cc1	0	0	0	0
COc1ccc(CCC(=O)N2CCC3(CC2)OCc2ccccc2O3)cc1	0	0	0	0
C=CCOC(=O)C1C(c2ccccc2)c2c([nH][nH]c2=O)CC1(C)O (configuration not stated)	0	0	0	0
C=CCN(c1ccccc1)S(=O)(=O)c1ccc(F)c(C(=O)Nc2ccc(C(C)C)cc2)c1	0	36	0	0
COc1ccc(N(C)S(=O)(=O)c2cccc3cccnc23)c(OC)c1	0	39	0	0
SMILES	GPR151 ag	TEAD-YAP block	FBW7 activator	MITF inh
CCOCCn1c(=NC(=O)c2cccc(OC)c2OC)sc2ccccc21	0	74	0	0
COC(=O)c1cccc2c1NC(c1ccc(C(=O)O)cc1)C1CC=CC21 (configuration not stated)	0	0	0	68.5
Fc1ccc(CN2CCC[C@H]2c2nc3ccc(-c4ccncc4)cc3[nH]2)c(F)c1	0	0	0	0
COc1ccccc1N1CCN(c2ncc(C(=O)N3CCN(C)CC3)c3ccccc23)CC1	0	35	0	0
Cc1ccc(NC(=O)COc2ncnc3ccc(Br)cc23)cc1[N+](=O)[O-]	0	0	0	0
Cc1cc(SCC(=O)NCc2ccc(F)cc2)nc(=O)[nH]1	0	0	0	0
Cn1nc(CC(=O)Nc2c(F)cccc2F)c2ccccc2c1=O	0	41	0	0
COc1ccc(N2C(N)=C(C#N)C(c3ccc(OC)c(OC)c3)C3=C2CC(C)(C)CC3=O)cc1 (configuration not stated)	0	40	0	0
O=C(CSc1nc2ccsc2c(=O)n1-c1ccc(F)cc1)Nc1ccccc1Cl	0	33	0	0
CN1CCN(CC(=O)N/N=C\c2ccccc2O)CC1	0	0	0	0
CN(C)CCNC(=O)c1ccc2c(c1)CC(c1nc3ncc(-c4ccnc(N)n4)cc3[nH]1)CO2 (configuration not stated)	0	0	0	72
COc1ccc(S(=O)(=O)Nc2ccc(I)cc2C)cc1OC	0	0	0	0
Cc1cc(NC(=O)CCN2CCN(C/C=C/c3ccccc3)CC2)ccc1Br	0	0	0	0
CCC(Sc1nc2ccsc2c(=O)n1Cc1ccccc1)C(=O)NCc1cccnc1 (configuration not stated)	0	0	0	0
COc1cccc(C(=O)Nc2cccc(-c3csc(C)n3)c2)c1	0	0	0	0
OC1CCCN(c2ncn(-c3ccc(Nc4nccc(-c5cccc(N6CCOCC6)c5)n4)cc3)n2)C1 (configuration not stated)	0	83	0	0
C=CCNc1ncnc2scc(-c3ccccc3)c12	0	38	0	0
